This is a sample that favours compounds with a hit; in the whole collection about 6.5% have one here.
NADH coupling: inhibition of NAD/NADH coupling enzymes, library profiling | AID 774 | 65,000 tested, 0.02% active | IC50, µM (highest dose often 10 µM), without a hit: top-dose inhibition | coupled PK/LDH NADH assays, four targets;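 active = single-dose screening hits from any of four coupled enzyme assays that gave an IC50 when retested across doses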;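 also: the DPM-DC format reads NADH fluorescence rather than 340 nm absorbance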
Spn PMK inh: blocks S. pneumoniae phosphomevalonate kinase; purified PMK, PK/LDH-coupled NADH absorbance 340 nm; inhibition, % at 10 µM; 65,000 tested, 0.49% active; AID 539;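 active = top-ranked compounds by inhibition in the single 10 µM screen, taking a fixed number of the strongest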;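 also: 0% = full reaction with DMSO carrier and 100% = background rate without enzyme reaction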
MK inhibit: inhibitors of Streptococcus pneumoniae mevalonate kinase. inhibition, % at 10 µM. 65,000 tested, 0.48% active. purified MK, PK/LDH-coupled NADH absorbance 340 nm;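 active = ranked among the strongest by inhibition in the single 10 µM screen, a fixed top-ranked set picked for dose follow-up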
A340 absorber: compound absorbs light at 340 nm. compound absorbance at 340 nm, fold over control. fold change at 10 µM. 65,000 tested, under 10 active. AID 708;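 active = at 10 µM dose, initial 340 nm absorbance at least 2 fold that of control wells; inactive = change under 2 fold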;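 also: initial absorbance extrapolated from kinetic A340 decline of NADH oxidation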
Autofluor 339: intrinsic fluorescence of library compounds, ex339/em460 – biochemical, MLSMR library, data from DPM-DC assay, artefact control, profiling panel; compound autofluorescence, ex339/em460 nm, NADH buffer; hits give high values; 1 = no-compound wells, NADH background; fluorescence fold increase at 10 µM; 65,000 tested, 5.5% active; AID 709;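 active = at 10 µM, mean starting fluorescence two-fold or more over control wells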;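 also: signal is the first read of a kinetic run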
Spn DPM-DC inh: S. pneumoniae DPM-DC inhibition. purified DPM-DC, PK/LDH coupled NADH fluorescence. calls only at 10 µM. 65,000 tested, 0.49% active;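 active = the 320 compounds with the highest percent inhibition in the single-dose primary screen, excluding strongly autofluorescent ones, cut at about 32% in these data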;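 also: kinetic rate of NADH fluorescence loss reporting ADP formed by the decarboxylase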
An asterisk follows results filed as active; i = inactive; · = not tested or not shown; + = active, no number.

SMILES	NADH coupling	Spn PMK inh	MK inhibit	A340 absorber	Autofluor 339	Spn DPM-DC inh
CCOc1ccc(OCC)c(NC(=O)CN2CCN(c3cccc(C)c3)C(C)C2)c1 (stereo unspecified)	15.0%	3.0	42.0*	1.04	1.04	i
CC(=O)c1cc(OC(=O)c2ccncc2)ccc1OC(=O)c1ccncc1	2.0%	0.0	6.0	1.03	1.07	i
Cc1cc(C)c2c(N)c(C(=O)Nc3nccs3)sc2n1	5.0%	6.0	4.0	1.09	2.15*	·
CCOc1ccc(-c2nnc(NC(=O)c3ccc(OCC(C)C)c(OC)c3)o2)cc1	7.0%	14.0	0.0	1.04	4.93*	·
CC1=C(C(=O)Nc2cc(C)ccn2)C(c2ccc(C)cc2)C2=C(CCCC2=O)N1 (stereo unspecified)	3.0%	0.0	5.0	1.07	2.29*	·
Cc1ccc(S(=O)(=O)c2cc3c(=O)n4cccc(C)c4nc3n(Cc3ccco3)c2=N)cc1C	11.0%	8.0	6.0	1	2.28*	i
NC(=O)C1CCN(C(=O)c2ccc(CS(=O)(=O)c3c(Cl)cccc3Cl)o2)CC1	3.0%	1.0	7.0	1.02	1.09	i
COC(=O)c1cc(C)sc1NC(=O)c1cccnc1	5.0%	8.0	8.0	1.15	1.13	i
O=c1nc(-c2ccccc2)c2cc(Cl)ccc2[nH]1	12.0%	8.0	13.0	1.05	3.07*	i
Cc1ccc(C)c(S(=O)(=O)c2c(N)n(/N=C/c3ccco3)c3nc4ccccc4nc23)c1	1.0%	0.0	0.0	1.06	2.14*	i
C=CCn1cnc2c(c1=O)c1nc3ccccc3nc1n2Cc1ccccc1	15.0%	15.0	7.0	1.02	2.98*	i
COc1ccc(NC(=O)c2oc3ccccc3c2NC(=O)COc2ccccc2OC)c(OC)c1	5.0%	7.0	2.0	1.07	5.01*	·
CCOC(=O)c1c(C)oc2ccc(NS(=O)(=O)c3ccc4c5c(cccc35)C(=O)N4)cc12	5.0%	8.0	14.0	1.03	1.4	i
CCOc1ccc(S(=O)(=O)Nc2ccccc2C(=O)Nc2ccccc2N2CCOCC2)cc1	2.0%	10.0	1.0	0.99	1.03	i
CCC(Sc1nccn1C)C(=O)Nc1cccc2ccccc12 (stereo unspecified)	14.0%	41.0*	1.0	0.99	1.08	i
CCOC(=O)c1cc2sccc2n1CC(=O)N1CCCC1	5.0%	15.0	0.0	0.99	1.04	i
CCCN(CCC)CCCNC(=O)c1cc2cc3ccc(OC)cc3nc2o1	4.0%	7.0	1.0	1.12	5.1*	·
Cc1cc(NCC2CCCO2)n2c(nc3ccccc32)c1C#N (stereo unspecified)	2.0%	1.0	5.0	1	2.47*	·
O=C(NC1CCCCC1)c1ccc(CNc2ccccc2)o1	7.0%	17.0	0.0	1.04	1.05	i
COc1ccc2c(c1)CCc1c(C(=O)Nc3ccc(OC)c(OC)c3)noc1-2	5.0%	16.0	0.0	0.99	2.17*	i
COCc1cc(C)nc2sc(C(=O)OC(C)C)c(N)c12	9.0%	5.0	6.0	1.06	2.14*	i
CCOC(=O)N1CCN(CC(=O)Nc2c(C(=O)OC)[nH]c3ccccc23)CC1	9.0%	5.0	13.0	1.04	1.62	i
O=C(Cn1ncc2c1-c1ccccc1OC2)N1CCN(c2ccccn2)CC1	1.0%	0.0	2.0	0.98	1.05	i
Cc1ccc2c(c1)-c1cc(C)nn1C(c1sccc1C)N2 (stereo unspecified)	14.0%	8.0	12.0	1.02	2.2*	i
Cc1ccc2c(c1)c1c(n2CC2COC(C)(C)O2)C(=O)CCC1 (stereo unspecified)	5.0%	1.0	9.0	1.03	2.18*	·
SMILES	NADH coupling	Spn PMK inh	MK inhibit	A340 absorber	Autofluor 339	Spn DPM-DC inh
C=CCn1c(SCC(=O)Nc2c(C)cccc2C)nnc1-c1cnccn1	5.0%	7.0	7.0	1.02	1.14	i
N#Cc1nc(-c2cccs2)oc1NCCN1CCOCC1	4.0%	7.0	0.0	1.08	2.39*	·
COC(=O)CCC(=O)N1CCc2cc(S(=O)(=O)N3CCN(c4ccccc4Cl)CC3)ccc21	4.0%	10.0	3.0	1.02	1.08	i
CCOC(=O)/C(C#N)=C(\N)C(C)C(=O)Nc1ccccn1 (stereo unspecified)	8.0%	13.0	12.0	1.04	1.11	i
O=S(=O)(CCc1ccccc1)N1CCOCC1	7.0%	14.0	4.0	1.01	1.04	i
CCN(CC)c1ccc(-c2nc3cnccc3n2C)cc1	18.0%	17.0	7.0	1.24	2.51*	i
COc1cccc(-n2nnnc2SCC(=O)c2cc(OC)ccc2OC)c1	7.0%	1.0	5.0	1.04	2.37*	i
Cc1nn(-c2ccc(F)cc2)c2sc(C(=O)OC3CCOC3=O)cc12 (stereo unspecified)	3.0%	0.0	5.0	1.04	2.14*	·
COc1ccc2oc(C(=O)C3CC3)c(N)c2c1	10.0%	8.0	2.0	1.13	2.07*	i
COc1cc(C2c3c(n[nH]c3C)C(=O)N2c2ccc(C)cc2)ccc1O (stereo unspecified)	9.0%	0.0	10.0*	0.98	1.04	i
O=C(Nc1ccc2nn(-c3ccccc3)nc2c1)c1ccc(Br)o1	9.0%	18.0	6.0	1.01	1.8	+
COc1cc(-c2nnc(-c3ccc(S(=O)(=O)c4ccccc4)cc3)o2)cc(OC)c1OC	11.0%	13.0	8.0	1.02	3.74*	·
NC(=O)c1cnn2c(C(F)(F)F)cc(-c3ccccc3)nc12	14.0%	5.0	18.0	1.14	2.15*	i
Cc1csc(NC(=O)c2cc3c(s2)-c2ccccc2OC3)n1	1.0%	0.0	7.0	1.01	2.45*	·
CCOC(=O)Cn1c(C)c(C#N)c2ccccc21	1.0%	3.0	0.0	1.03	0.98	i
CC(C)c1ccccc1OCCNS(C)(=O)=O	0.0%	0.0	1.0	1.07	1.07	i
COC(=O)c1cc(OC)c(OC)cc1NC(=O)c1cccnc1	5.0%	11.0	3.0	1.09	1.08	i
O=C(Nc1cccc(NC(=O)c2nccc3ccccc23)c1)c1ccco1	5.0%	10.0	5.0	1.01	1.06	i
N=c1oc2c3c4c(cc2cc1C(=O)Nc1ccccc1)CCCN4CCC3	1.0%	0.0	2.0	1.05	1.55	i
Cc1cc(NCCN2CCCCC2)n2c(nc3ccccc32)c1C#N	2.0%	0.0	4.0	0.99	2.69*	·
O=C(CN(Cc1cccs1)C(=O)CN1C(=O)COc2ccccc21)NCc1ccco1	6.0%	9.0	4.0	1.02	1.04	i
CC1CCc2sc3ncn4nc(C(=O)NCc5ccco5)nc4c3c2C1 (stereo unspecified)	12.0%	8.0	9.0	1.02	2.02*	i
COc1ccc2c(c1)c(C(O)CN1CCN(Cc3ccc4c(c3)OCO4)CC1)c(C)n2C (stereo unspecified)	6.0%	6.0	11.0	1.03	1.2	i

Screening data: PubChem, SRMLSC
